Source: PubChem (several laboratories)
An excerpt weighted towards active compounds, which were near 1.1% of everything screened.
Yp Topo-I inh: Yersinia pestis topoisomerase I inhibitors, primary screen, biochemical, cleavage product accumulation, plate reader, single point | DNA topoisomerase I (Yersinia pestis CO92) | Y. pestis Topo-I cleavage product accumulation | activity, % at 10 µM | 360,000 compounds, 0.064% hits; in the data active = activity above about 50%, passing the limit was not always enough
BJeLR viability: MLPCN primary cell-based screen for lethality selective to Ras in HRASV12 cells. BJeLR (HRASV12) viability, CellTiter-Glo ATP luminescence, 48 h. inhibition, % (test concentration not listed). 300,000 compounds, 0.17% hits. AID 1554, 2009; in the data active = inhibition above about 50%
RecA splice inh: Mtb RecA intein splicing inhibitors, primary screen, biochemical, fluorescence, HTS | 290,000 compounds, 0.75% hits | Protein RecA (Mycobacterium tuberculosis (strain ATCC 25618 / H37Rv)), P9WHJ3 | cell-free RecA intein splicing | inhibition, % (concentration not given with the values); in the data active = inhibition above about 30%;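 note: 0% = vehicle wells and 100% = reference inhibitor control wells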
Target sequence (P9WHJ3 whole entry, looked up, canonical isoform): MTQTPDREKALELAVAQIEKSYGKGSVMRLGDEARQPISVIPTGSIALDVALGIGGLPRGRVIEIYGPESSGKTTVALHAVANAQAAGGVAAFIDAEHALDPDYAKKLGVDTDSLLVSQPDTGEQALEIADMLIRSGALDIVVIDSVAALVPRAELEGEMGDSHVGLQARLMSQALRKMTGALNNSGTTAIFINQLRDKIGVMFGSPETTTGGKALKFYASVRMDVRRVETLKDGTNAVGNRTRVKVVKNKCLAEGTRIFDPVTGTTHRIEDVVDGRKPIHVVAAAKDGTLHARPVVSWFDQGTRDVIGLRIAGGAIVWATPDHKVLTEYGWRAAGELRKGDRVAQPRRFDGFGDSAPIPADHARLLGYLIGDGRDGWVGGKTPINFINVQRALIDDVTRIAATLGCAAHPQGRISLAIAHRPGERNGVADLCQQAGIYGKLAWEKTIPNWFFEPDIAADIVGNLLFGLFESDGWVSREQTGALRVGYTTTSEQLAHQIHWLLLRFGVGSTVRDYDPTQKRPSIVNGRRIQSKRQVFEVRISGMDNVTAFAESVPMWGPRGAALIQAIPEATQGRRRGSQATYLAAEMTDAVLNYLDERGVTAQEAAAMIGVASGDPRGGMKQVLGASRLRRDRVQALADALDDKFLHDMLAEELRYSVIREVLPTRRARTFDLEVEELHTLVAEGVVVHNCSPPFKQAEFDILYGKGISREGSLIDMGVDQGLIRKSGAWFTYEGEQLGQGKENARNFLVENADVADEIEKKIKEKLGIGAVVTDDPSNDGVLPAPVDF
CCHF vOTU inh-1: CCHFV vOTU protease inhibitors, primary screen, biochemical, Pep-AMC substrate, fluorescence; Crimean-Congo hemorrhagic fever virus L polyprotein viral ovarian tumor (vOTU) protease …; inhibition, % at 11.5 µM; 370,000 compounds, 0.55% hits; AID 651958, 2012; note: 0% = vehicle wells with enzyme and 100% = no enzyme wells
Mtb betalactam: beta-lactam sensitization of Mtb H37Rv, H37Rv; M. tuberculosis H37Rv growth with meropenem, percent inhibition; inhibition, % at 25 µM; 330,000 compounds, 0.27% hits; call rule not given here;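 note: growth measured after seven days incubation then overnight dye step; 0% = bacteria only wells and 100% = bacteria with antibiotic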
BioA inh: M. tuberculosis BioA enzyme inhibitors, primary screen, biochemical, plate reader, single point, HTS | 7,8-diaminopelargonic acid synthase BioA (Mycobacterium tuberculosis) | 360,000 compounds, 0.096% hits | inhibition, % at 9.99 µM | AID 602481, 2012 | purified M. tuberculosis BioA enzyme; in the data active = inhibition above about 40%
CCHF vOTU inh-2: CCHFV vOTU protease inhibitors, confirmation, biochemical, Pep-AMC substrate, fluorescence; shares compounds with CCHF vOTU inh-1; Recombinant CCHFV vOTU; inhibition, % at 11.5 µM; 1,900 compounds, 17% hits; AID 686976, 2013
Starred values were filed as active, the others as inactive. Cut-off read from the data, not from the text of the source, unless noted: active = inhibition above about 30%; inactive = the rest.

For O=C(N/N=C/c1cc(Br)ccc1O)c1cccc(N2CCCC2=O)c1 the results were Yp Topo-I inh -4, BJeLR viability 4, RecA splice inh 1, CCHF vOTU inh-1 32*, Mtb betalactam 10 and CCHF vOTU inh-2 -15.
For CC1CCC(C(C)C)C(OC(=O)Cn2c(COc3ccccc3)[n+](C)c3ccccc32)C1 (stereo unspecified) the results were Yp Topo-I inh 10, BJeLR viability 29, RecA splice inh 15, CCHF vOTU inh-1 29, Mtb betalactam 99 and BioA inh 7.
`COCC(=O)Nc1c(C(=O)Nc2ccc3c(c2)OCO3)oc2ccccc12` gave Yp Topo-I inh -1, BJeLR viability -7, RecA splice inh -16, CCHF vOTU inh-1 5, Mtb betalactam -1 and BioA inh -3.
Screening COc1ccc(C(=O)CSc2nnc(NC(=O)C3CC(=O)N(c4ccccc4)C3)s2)cc1 (stereo unspecified) returned Yp Topo-I inh -2, BJeLR viability 2, RecA splice inh -1, CCHF vOTU inh-1 4, Mtb betalactam 0 and BioA inh -2.
Screening O=C(Nc1cccnc1)c1ccccc1Oc1ccccc1 returned Yp Topo-I inh 1, BJeLR viability -7, RecA splice inh 5, CCHF vOTU inh-1 24, Mtb betalactam 50 and BioA inh 4.
Screening C(=N\Nc1nc(-c2ccccc2)cs1)/c1ccco1 returned Yp Topo-I inh -7, BJeLR viability -1, RecA splice inh 12, CCHF vOTU inh-1 31*, Mtb betalactam 98, BioA inh -1 and CCHF vOTU inh-2 -11.
Cc1[nH][nH]c(=O)c1C(c1c(C)[nH][nH]c1=O)c1cn(Cc2ccc(Cl)c(Cl)c2)c2ccccc12 was read as Yp Topo-I inh 3, BJeLR viability 18, RecA splice inh 1, CCHF vOTU inh-1 56*, Mtb betalactam 4, BioA inh 5 and CCHF vOTU inh-2 9.
Screening CCN(CC)c1ccc2cc(-c3nc4ccccc4[nH]3)c(=O)oc2c1 returned Yp Topo-I inh -7, BJeLR viability 12, Mtb betalactam 13 and BioA inh -10.
`C=C1C(=O)OC2CC(C)C3C=CC(=O)C3(C)C(O)C12` (stereo unspecified) gave Yp Topo-I inh -8.
Screening C[C@@H]1CCCCO[C@@H](CN(C)S(C)(=O)=O)[C@H](C)CN([C@H](C)CO)C(=O)c2cc(NC(=O)Cc3ccccc3)ccc2O1 returned BioA inh 0.
O=C(NCC1CC1)[C@H]1[C@H](CO)[C@H]2Cn3c(ccc(C4=CCCC4)c3=O)[C@@H]1N2C(=O)C1CC1 was read as BioA inh -2.
For CCC1CO/C(=C(\C(Cl)=C(Cl)Cl)[N+](=O)[O-])N1Cc1ccc(Cl)nc1 (stereo unspecified) the results were Yp Topo-I inh 5, BJeLR viability -15, RecA splice inh -1, CCHF vOTU inh-1 5, Mtb betalactam -5 and BioA inh -1.
Screening CCOc1ccc(NC(=O)CNS(=O)(=O)c2c(C)cc(C)cc2C)cc1 returned Yp Topo-I inh 10, BJeLR viability -1, RecA splice inh 4, CCHF vOTU inh-1 43*, Mtb betalactam -4, BioA inh 1 and CCHF vOTU inh-2 -16.
`Cc1ccc(-c2cnc3c(c2)C(=O)N([C@H](C)CO)C[C@@H](C)[C@H](CN(C)C(=O)c2ccccc2)O3)cc1` gave BioA inh 6.
Screening O=C1C(Cl)=C(NCCc2ccccc2)C(=O)c2ccccc21 returned Yp Topo-I inh 10, CCHF vOTU inh-1 83*, BioA inh 1 and CCHF vOTU inh-2 33*.
Screening CCCCC[C@@H]1C=C(C(=O)O)[C@H](c2ccc(Cl)c(Cl)c2)N1S(=O)(=O)c1ccc(C)cc1 returned Yp Topo-I inh -2, CCHF vOTU inh-1 37*, Mtb betalactam -8, BioA inh 14 and CCHF vOTU inh-2 21.
O=[N+]([O-])c1cnc(Sc2ccncn2)c([N+](=O)[O-])c1 was read as Yp Topo-I inh -5, CCHF vOTU inh-1 7 and BioA inh 0.
Screening O=c1[nH]n2c(=O)c3c([nH]c2c1N=Nc1cccc(C(F)(F)F)c1)CCCC3 returned Yp Topo-I inh 26, BJeLR viability 4, RecA splice inh 12, CCHF vOTU inh-1 44*, Mtb betalactam 74, BioA inh 7 and CCHF vOTU inh-2 13.
For O=C(NCC[C@@H]1CC[C@@H](NS(=O)(=O)c2ccccc2F)[C@@H](CO)O1)c1ccc(F)cc1 the results were BioA inh -1.
`CCOC(=O)c1ccc(N2Cc3ccccc3C2=NC(=O)c2cccc([N+](=O)[O-])c2)cc1` gave Yp Topo-I inh -2, BJeLR viability -9, CCHF vOTU inh-1 -1 and Mtb betalactam 94.
Screening O=C(NCC[C@@H]1CC[C@@H](NS(=O)(=O)Cc2ccccc2)[C@H](CO)O1)C1CCCC1 returned BioA inh -1.
`O=C(CCCN1C(=O)c2ccccc2C1=O)NCc1cccnc1` gave Yp Topo-I inh 0, BJeLR viability 12, RecA splice inh 0, CCHF vOTU inh-1 -5, Mtb betalactam -8 and BioA inh -1.
`O=C1C=CC(=O)N1c1ccc(Nc2ccccc2)cc1` gave Yp Topo-I inh -3, CCHF vOTU inh-1 41*, BioA inh -1 and CCHF vOTU inh-2 -16.
`CS(=O)(=O)N(Cc1ccccc1)c1ccc(C(=O)NCC2CCCO2)cc1` (stereo unspecified) gave Yp Topo-I inh -8, BJeLR viability 1, RecA splice inh 5, CCHF vOTU inh-1 35*, Mtb betalactam -14, BioA inh -2 and CCHF vOTU inh-2 -6.
`COC1=CC(=Cc2c(N)n3nc(CC(=O)N4CCCCC4)sc3nc2=O)C=C(OC)C1=O` gave Yp Topo-I inh 7, BJeLR viability 0, RecA splice inh -2, CCHF vOTU inh-1 34*, Mtb betalactam 1, BioA inh -4 and CCHF vOTU inh-2 4.
Screening O=C(NNc1cccc(Cl)n1)Nc1ccc(Cl)cc1 returned Yp Topo-I inh -2, BJeLR viability 1, RecA splice inh 8, CCHF vOTU inh-1 42*, Mtb betalactam 3 and CCHF vOTU inh-2 -16.
CC(C)CCOP(=O)(c1ccc(N(C)C)cc1)C(O)c1ccc(Cl)cc1Cl (stereo unspecified) was read as Yp Topo-I inh 34, BJeLR viability -3, RecA splice inh 22, CCHF vOTU inh-1 41*, Mtb betalactam 9 and CCHF vOTU inh-2 1.
